Experimental data as given in PubChem BioAssay (NCI).
Compounds without any hit were thinned out: in the full panel of roughly 79,000, 15% have a hit. The source made the active and inactive calls. Rule as the data show it: active = growth inhibition above about 70%; inactive = the rest.

Assays:
[1] = NCI Yeast Anticancer Drug Screen. Data for the mec2-1 strain (AID 157); details: S. cerevisiae mec2-1 strain, active compounds read high
Procedure, shortened: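 Growth inhibition is read against vehicle-treated controls after compound exposure of the mec2-1 yeast strain, which is defective in DNA damage repair or cell cycle control.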

[2] = NCI Yeast Anticancer Drug Screen. Data for the rad14 strain (AID 159);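 also: 0% = growth of vehicle-treated control cultures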; details: S. cerevisiae rad14 strain growth inhibition, active compounds read high
Procedure, shortened: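 Screen for anticancer potential: a yeast strain altered in DNA damage repair is grown with compound, and reduced growth is quantified against vehicle controls.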

[3] = NCI Yeast Anticancer Drug Screen. Data for the sgs1 mgt1 strain (AID 161);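 also: 0% = growth of cultures given vehicle only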; details: S. cerevisiae sgs1 mgt1 strain, active compounds read high
Procedure, shortened: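 Compounds are added to genetically altered yeast, and growth is compared with cultures given vehicle alone to give percent inhibition.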

[4] = NCI Yeast Anticancer Drug Screen. Data for the CLN2oe strain (AID 163);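 also: 0% = growth of vehicle-only control cultures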; details: S. cerevisiae CLN2oe strain, active compounds read high
Procedure, shortened: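 Compound-treated yeast; growth vs vehicle ctrl = % inhibition. Genetically altered strain (cell-cycle control).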

[5] = NCI Yeast Anticancer Drug Screen. Data for the cln2 rad14 strain (AID 165);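 also: 0% = growth equal to vehicle treated cultures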; details: S. cerevisiae cln2 rad14 strain, active compounds read high
Procedure, shortened: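 Growth inhibition, relative to vehicle-treated controls, is the read-out. The test organism is a yeast strain with defined genetic alterations, cln2 rad14.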

[6] = NCI Yeast Anticancer Drug Screen. Data for the bub3 strain (AID 167); details: S. cerevisiae bub3 mutant strain, active compounds read high
Procedure, shortened: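 Screening used yeast with an engineered genetic alteration affecting cell cycle control. Compound-exposed cultures were compared with vehicle cultures, and reduced growth was taken as inhibition.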

[7] = NCI Yeast Anticancer Drug Screen. Data for the wt2 strain (AID 169);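 also: 0% = growth of vehicle-treated yeast cultures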; details: S. cerevisiae wt2 strain growth inhibition, active compounds read high
Procedure, shortened: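 Compound exposure of yeast; growth compared with vehicle controls; inhibition reported.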

[8] = NCI Yeast Anticancer Drug Screen. Data for the mlh1 strain (AID 171);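 also: 0% = growth of vehicle-treated control cultures of the same strain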; details: S. cerevisiae mlh1 strain growth inhibition, active compounds read high
Procedure, shortened: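 Compounds are applied to a genetically altered yeast strain, and its growth is compared with that of vehicle-treated cultures to give percent inhibition.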

[9] = NCI Yeast Anticancer Drug Screen. Data for the mlh1 rad18 strain (AID 175); details: S. cerevisiae mlh1 rad18 strain growth inhibition, active compounds read high
Procedure, shortened: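 Cells of a genetically altered yeast strain, deficient in DNA damage repair, were treated with compound. Their growth was then compared with that of vehicle-treated cultures to give inhibition.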

[10] = NCI Yeast Anticancer Drug Screen. Data for the rad18 strain (AID 177); details: S. cerevisiae rad18 mutant growth inhibition, active compounds read high
Procedure, shortened: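 Compounds are applied to a repair-deficient yeast strain, and growth is compared with that of vehicle-treated cultures to give percent inhibition.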

[11] = NCI Yeast Anticancer Drug Screen. Data for the rad52 strain (AID 147);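 also: 0% = growth of vehicle-treated control cultures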; details: S. cerevisiae rad52 mutant growth inhibition, active compounds read high
Procedure, shortened: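 DNA repair-defective yeast; compound exposure; growth scored against vehicle controls.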

[12] = NCI Yeast Anticancer Drug Screen. Data for the wt1 strain (AID 149);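 also: 0% = growth of vehicle-treated wt1 cultures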; details: S. cerevisiae wt1 strain (SPY 50644) growth inhibition, active compounds read high
Procedure, shortened: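 Using yeast strain wt1, compound-induced growth inhibition was determined against vehicle-treated cultures.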

[13] = NCI Yeast Anticancer Drug Screen. Data for the rad50EPP+ strain (AID 151);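 also: 0% = growth of vehicle-treated control cultures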; details: S. cerevisiae rad50 mutant strain, active compounds read high
Procedure, shortened: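 rad50EPP+ yeast treated with test compounds. Readout: growth vs vehicle control.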

[14] = NCI Yeast Anticancer Drug Screen. Data for the mgt1 strain (AID 153); details: S. cerevisiae mgt1 mutant growth inhibition, active compounds read high
Procedure, shortened: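 Growth inhibition relative to vehicle controls was scored for the mgt1 yeast strain after compound exposure.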

[15] = NCI Yeast Anticancer Drug Screen. Data for the rad50 strain (AID 155);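 also: 0% = growth of vehicle-only cultures of the same strain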; details: S. cerevisiae rad50 strain growth inhibition, active compounds read high
Procedure, shortened: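 Relative growth inhibition (compound vs vehicle) was measured in yeast with a defined repair-gene alteration.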

[16] = NCI Yeast Anticancer Drug Screen. Data for the sgs1 strain (AID 173);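 also: 0% = growth of vehicle-only control cultures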; details: S. cerevisiae sgs1 mutant, active compounds read high
Procedure, shortened: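 Compounds applied to genetically altered yeast; growth compared with vehicle-treated cultures to give % inhibition.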

[17] = at 5.0 µM (retest, dose inferred, filed as 0.5)
[18] = at 50.0 µM (retest, dose inferred, filed as 5.0)

Measured: growth inhibition

O=C1C(Br)=C(c2ccccc2)O/C1=C/C(=O)c1ccc(Br)cc1
inactive: [1]; [17] -6% | [1]; at 11.0 µM 8% | [1]; at 33.0 µM 20% | [1]; [18] 25% | [1]; at 50.0 µM 21.1% | [2]; at 1.2 µM 3% | [2]; at 3.7 µM 6% | [2]; at 11.0 µM 13% | [2]; at 33.0 µM 28% | [3]; [17] -7% | [3]; [18] 39% | [3]; at 50.0 µM 53.9% | [4]; at 1.2 µM 1% | [4]; at 3.7 µM 1% | [4]; at 11.0 µM 4% | [4]; at 33.0 µM 9% | [4]; at 100.0 µM 18% | [5]; [17] -13% | [5]; [18] 12% | [5]; at 50.0 µM 29.7% | [6]; at 1.2 µM -2% | [6]; at 3.7 µM -2% | [6]; [17] -16% | [6]; at 11.0 µM -1% | [6]; at 33.0 µM 6% | [6]; [18] 21% | [6]; at 50.0 µM 15.4% | [7]; at 1.2 µM 1% | [7]; at 3.7 µM 3% | [7]; at 11.0 µM 7% | [7]; at 33.0 µM 31% | [7]; at 100.0 µM 69% | [8]; at 1.2 µM -2% | [8]; at 3.7 µM 1% | [8]; at 11.0 µM 9% | [8]; at 33.0 µM 20% | [9]; [17] -16% | [9]; [18] 62% | [9]; at 50.0 µM 52.6% | [10]; at 1.2 µM 2% | [10]; at 3.7 µM 3% | [10]; at 11.0 µM 13% | [10]; at 33.0 µM 25%
active: [1]; at 100.0 µM 92% | [2]; at 100.0 µM 96% | [6]; at 100.0 µM 84% | [8]; at 100.0 µM 89% | [10]; at 100.0 µM 79%

Nc1ccc2c(c1)C(=O)c1ccc(F)cc1-2
inactive: [11]; at 1.2 µM 13% | [11]; at 3.7 µM 24% | [11]; at 11.0 µM 43% | [11]; at 33.0 µM 47% | [11]; at 100.0 µM 53% | [12]; at 1.2 µM 1% | [12]; at 3.7 µM 2% | [12]; at 11.0 µM 9% | [12]; at 33.0 µM 14% | [12]; at 100.0 µM 16% | [13]; at 1.2 µM 13% | [13]; at 3.7 µM 28% | [13]; at 11.0 µM 46% | [13]; at 33.0 µM 59% | [13]; at 100.0 µM 60% | [14]; at 1.2 µM 2% | [14]; at 3.7 µM 9% | [14]; at 11.0 µM 15% | [14]; at 33.0 µM 24% | [14]; at 100.0 µM 19% | [15]; at 1.2 µM 16% | [15]; at 3.7 µM 36% | [15]; [17] 5% | [15]; at 11.0 µM 55% | [15]; at 33.0 µM 61% | [15]; at 100.0 µM 51% | [1]; at 1.2 µM 4% | [1]; at 3.7 µM 10% | [1]; [17] -2% | [1]; at 11.0 µM 11% | [1]; at 33.0 µM 13% | [1]; [18] 30% | [1]; at 50.0 µM 19.6% | [1]; at 100.0 µM 22% | [2]; at 1.2 µM 6% | [2]; at 3.7 µM 13% | [2]; at 11.0 µM 15% | [2]; at 33.0 µM 18% | [2]; at 100.0 µM 22% | [3]; [17] -6% | [3]; [18] 32% | [3]; at 50.0 µM 9.55% | [4]; at 1.2 µM 5% | [4]; at 3.7 µM 7% | [4]; at 11.0 µM 11% | [4]; at 33.0 µM 20% | [4]; at 100.0 µM 16% | [5]; [17] 5% | [5]; [18] 8% | [5]; at 50.0 µM 5.25% | [6]; at 1.2 µM 2% | [6]; at 3.7 µM 6% | [6]; [17] -13% | [6]; at 11.0 µM 12% | [6]; at 33.0 µM 12% | [6]; [18] 35% | [6]; at 50.0 µM 20% | [6]; at 100.0 µM 20% | [7]; at 1.2 µM 1% | [7]; at 3.7 µM 3% | [7]; at 11.0 µM 7% | [7]; at 33.0 µM 11% | [7]; at 100.0 µM 12% | [8]; at 1.2 µM 3% | [8]; at 3.7 µM 13% | [8]; at 11.0 µM 14% | [8]; at 33.0 µM 13% | [8]; at 100.0 µM 22% | [9]; [17] 15% | [9]; at 50.0 µM 33.2% | [10]; at 1.2 µM 0% | [10]; at 3.7 µM 6% | [10]; at 11.0 µM 26% | [10]; at 33.0 µM 35% | [10]; at 100.0 µM 14%
active: [15]; [18] 71% | [15]; at 50.0 µM 81.4% | [9]; [18] 78%

Cc1cc(C(C)(C)CC(C)(C)C)ccc1O
active: [11]; at 33.0 µM 98% | [11]; at 100.0 µM 98% | [12]; at 33.0 µM 99% | [12]; at 100.0 µM 99% | [13]; at 100.0 µM 99% | [14]; at 33.0 µM 98% | [14]; at 100.0 µM 99% | [15]; at 33.0 µM 98% | [15]; [18] 79% | [15]; at 50.0 µM 92.3% | [15]; at 100.0 µM 99% | [1]; at 33.0 µM 99% | [1]; [18] 70% | [1]; at 50.0 µM 91.8% | [1]; at 100.0 µM 99% | [2]; at 33.0 µM 99% | [2]; at 100.0 µM 99% | [3]; [18] 99% | [3]; at 50.0 µM 93.7% | [4]; at 33.0 µM 98% | [4]; at 100.0 µM 99% | [5]; [18] 98% | [5]; at 50.0 µM 92.8% | [6]; at 33.0 µM 98% | [6]; [18] 99% | [6]; at 50.0 µM 92.4% | [6]; at 100.0 µM 99% | [7]; at 33.0 µM 99% | [7]; at 100.0 µM 99% | [8]; at 33.0 µM 95% | [8]; at 100.0 µM 99% | [16]; at 33.0 µM 99% | [16]; at 100.0 µM 99% | [9]; [18] 73% | [9]; at 50.0 µM 92.9% | [10]; at 33.0 µM 98% | [10]; at 100.0 µM 98%
inactive: [11]; at 1.2 µM -22% | [11]; at 3.7 µM -45% | [11]; at 11.0 µM 15% | [12]; at 1.2 µM -1% | [12]; at 3.7 µM -22% | [12]; at 11.0 µM 17% | [13]; at 1.2 µM -16% | [13]; at 3.7 µM -16% | [13]; at 11.0 µM 1% | [13]; at 33.0 µM 60% | [14]; at 1.2 µM -52% | [14]; at 3.7 µM -66% | [14]; at 11.0 µM -37% | [15]; at 1.2 µM 12% | [15]; at 3.7 µM 11% | [15]; [17] 25% | [15]; at 11.0 µM 38% | [1]; at 1.2 µM -41% | [1]; at 3.7 µM -58% | [1]; [17] 28% | [1]; at 11.0 µM 3% | [2]; at 1.2 µM -3% | [2]; at 3.7 µM -30% | [2]; at 11.0 µM 16% | [3]; [17] -14% | [4]; at 1.2 µM -31% | [4]; at 3.7 µM -28% | [4]; at 11.0 µM -17% | [5]; [17] 55% | [6]; at 1.2 µM -9% | [6]; at 3.7 µM -49% | [6]; [17] 6% | [6]; at 11.0 µM 32% | [7]; at 1.2 µM -20% | [7]; at 3.7 µM -34% | [7]; at 11.0 µM -10% | [8]; at 1.2 µM -16% | [8]; at 3.7 µM -53% | [8]; at 11.0 µM -16% | [16]; at 1.2 µM -17% | [16]; at 3.7 µM -38% | [16]; at 11.0 µM 14% | [9]; [17] 26% | [10]; at 1.2 µM -13% | [10]; at 3.7 µM -42% | [10]; at 11.0 µM 36%
